Only some compounds are listed: those with a hit (about 1.7% of all), similar ones and a draw of the others.
CFTR F508del cor: CFTR F508del correction in bronchial cells | activity (quench increase), % at 7.58 µM | CFBE cells, YFP halide quenching; stimulated with forskolin plus potentiator P3; % fluorescence drop versus neutral controls | AID 720511 | 350,000 compounds, 0.36% hits;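 active = mean added fluorescence quench of at least 8% versus neutral control, with both replicates also reaching 8%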;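 also: cells transiently co-express mutant CFTR-F508del with the halide-sensitive YFP; corrector assay measuring rescue of mutant channel to the surface after 24 h compound exposure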
FGF22 binding: FGF22 (human) thermal shift binding; recombinant FGF22 thermal shift, SYPRO orange fluorescence; percent of sucrose octasulfate shift, DMSO zero; Q9HCT0; activity (Tm shift, normalised), % at 9.99 µM; AID 651658; 340,000 compounds, 1.5% hits;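 active = mean Tm shift, scaled 0 neutral to 100 positive control, at about 1.3% or above, every replicate too, limit read from the data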
Target sequence (Q9HCT0 whole entry, looked up): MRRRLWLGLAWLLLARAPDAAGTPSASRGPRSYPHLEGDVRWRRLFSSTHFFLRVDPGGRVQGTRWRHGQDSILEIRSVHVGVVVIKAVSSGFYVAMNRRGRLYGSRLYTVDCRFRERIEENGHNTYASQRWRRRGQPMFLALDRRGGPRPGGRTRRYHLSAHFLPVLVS
Vif inh: blocks HIV Vif function. HEK293T cells, Vif self-association by quenched fluorescence, imaging, 24 h. AID 602346. inhibition, % at 7.49 µM. 340,000 compounds, 0.35% hits; in the data active = inhibition above about 50%, passing the limit was not always enough
The depositor's hits bear a star; i = inactive; nt = no result shown.

SMILES | CFTR F508del cor | FGF22 binding | Vif inh
O=C(COc1ccccc1)Nc1ccc2c(c1)C(=O)N(CC1CCCO1)C2=O (stereo not drawn) | -1.7 | -0.2 | -2.2
COc1cccc(NC(=O)Nc2ccc3c(c2)C(=O)N(C)C[C@@H](OC)[C@@H](C)CN(C)[C@@H](C)CO3)c1 | 0.8 | 0.0 | nt
CNC(=O)C[C@@H]1CC[C@H]2[C@H](COc3ccc(NC(=O)Nc4cccc(C)c4)cc3C(=O)N2C)O1 | 0.7 | -0.3 | nt
N#Cc1cccc(-c2ccc([C@H]3[C@@H](CO)N4CCCCN(S(=O)(=O)c5ccccc5)C[C@H]34)cc2)c1 | 2.4 | -0.4 | nt
COc1ccc2c3c(cccc13)C(=O)CC2 | 12.3* | 0.0 | 5.6
COc1ccc(NC(=O)Nc2ccc3c(c2)C(=O)N([C@@H](C)CO)C[C@@H](C)[C@@H](CN(C)S(=O)(=O)c2ccc(F)cc2)OCCCC[C@@H](C)O3)cc1 | 3.2 | -0.6 | nt
CS(=O)(=O)N1CCN(CCN2C(=O)c3cccc4cccc(c34)C2=O)CC1 | 0.0 | 45.2* | -4.5
CCNC(=O)N1CCN(c2ccc(N3CCN(Cc4ccccc4)[C@@H](C)C3)c(C)c2)[C@@H](C)C1 | -3.9 | -0.5 | nt
C[C@H](CO)N1C[C@H](C)[C@@H](CN(C)S(=O)(=O)c2cn(C)cn2)Oc2ccc(NS(=O)(=O)c3ccc(F)cc3)cc2C1=O | 1.2 | -0.3 | nt
CO[C@H]1CN(C)C(=O)c2ccc(NC(=O)Cc3ccccc3)cc2OC[C@@H](C)N(C(=O)c2ccccc2F)C[C@H]1C | -1.3 | 0.1 | nt
O=C(NCCCN1CCOCC1)c1ccc(S(=O)(=O)Nc2ccccc2)cc1 | -1.9 | nt | -18.6
CC(=O)NCCCNc1ccc([N+](=O)[O-])cc1 | nt | nt | -16.9
COc1ccccc1NC(=S)N(CCCN(C)C)Cc1cc2cc3c(cc2[nH]c1=O)OCO3 | -3.3 | 43.5* | -3.3
COc1ccccc1NS(=O)(=O)c1ccc(C(=O)NCCCN2CCOCC2)cc1 | 3.1 | -0.1 | 89.2*
CC(=O)Nc1ccc(S(=O)(=O)NCC(=O)OCC(=O)NCc2ccc3c(c2)OCO3)cc1 | 2.6 | 44.3* | 0.1
CCCCCCC(=O)Nc1nc(C)c(-c2csc(Nc3cc(OC)ccc3OC)n2)s1 | 2.0 | -0.1 | 3.7
CCC(=O)N1[C@H](CO)[C@H](c2ccc(-c3ccc(F)cc3)cc2)[C@H]1CNC(C)=O | 1.3 | nt | nt
CCOC(=O)c1nnn(CC(=O)N2N=C(c3ccccc3)CC2c2ccccc2)c1C(=O)OCC (stereo not drawn) | nt | nt | -3.8
COCC(=O)Nc1ccc2c(c1)C(=O)N(C)[C@@H]1CC[C@H](CC(=O)NCc3cccc(F)c3)O[C@@H]1CO2 | -1.3 | -0.1 | nt
CN(C)CCCNc1nc(-c2ccccc2)nc2ccccc12 | 0.0 | -0.2 | -2.1
CC=Cc1ccc2n(c1=O)C[C@@H]1[C@@H](CO)[C@H](C(=O)NCc3ccccc3)N(C)[C@H]21 (mixture of isomers) | 2.5 | -0.1 | nt
Cc1ccc2[nH]c(C(=O)N/N=C/c3ccccc3C(=O)O)c(-c3ccccc3)c2c1 | -0.6 | 0.1 | -0.2
O=C(NCc1ccco1)c1ccc(S(=O)(=O)N2CCCCCC2)cc1 | 0.6 | -0.2 | 5.9
O=C1CC(C(=O)Nc2cccc(F)c2)n2ncnc2N1 (stereo not drawn) | -2.6 | 43.0* | -6.3
Cc1cc(C)c(NC(=O)c2ccccc2CCc2ccccc2)c(C)c1 | nt | nt | -3.4
SMILES | CFTR F508del cor | FGF22 binding | Vif inh
Cc1ccc(NC(=O)COC(=O)Cn2nc(-c3ccc(F)cc3)oc2=O)cc1C | -1.1 | 43.5* | -2.8
COc1ccc(C(=O)N[C@H](C(=O)Nc2nc3ccccc3[nH]2)C(C)C)cc1 | 3.4 | 42.4 | -4.1
O=C(CSCc1nc2c(nnn2Cc2ccc(F)cc2)c(=O)[nH]1)Nc1c(Cl)cc(Cl)cc1Cl | -1.9 | 43.3* | -1.9
Cc1cccc(N2CCN(C(=O)NC3CCCCC3)CC2C)c1 (stereo not drawn) | -2.9 | -0.2 | -6.9
O=[N+]([O-])c1cccc(/C=N/Nc2nc(NCc3ccccc3)nc(N3CCOCC3)n2)c1O | 4.3 | 43.7* | -7.0
O=c1cc(-c2ccccc2)oc2cc(O)ccc12 | -0.1 | 0.0 | -2.2
COc1ccc(NC(=O)N(C)C[C@@H]2Oc3ccc(NC(=O)Cn4cnnn4)cc3CC(=O)N([C@H](C)CO)C[C@@H]2C)cc1 | 1.1 | -0.2 | nt
CO[C@H](CN(C)C(=O)C1CCOCC1)[C@@H](C)CN(C(=O)Nc1ccc(F)cc1)[C@@H](C)CO | -2.1 | -0.2 | nt
Cc1c(-c2cccc(NC(=O)c3cccs3)c2)nc2ncccn12 | nt | 0.8 | 1.6
O=C(N/N=C/c1cc2c(cc1Br)OCO2)c1cccnc1 | 0.8 | 43.4* | -2.5
CO[C@H]1CN(C)C(=O)c2ccc(NS(=O)(=O)c3ccccc3F)cc2OC[C@@H](C)NC[C@@H]1C | 2.8 | 0.0 | nt
CC(=O)Nc1ccc(/C=C/C(=O)c2ccc3c(c2)OCCO3)cc1 | -2.3 | -0.1 | 55.5*
COc1ccc(CN2C[C@H](O)COC[C@H]3O[C@H](CC(=O)NCc4ccccc4Cl)CC[C@@H]32)cc1 | 3.4 | 0.0 | nt
COc1cc(C2c3cc4c(cc3OC(NNC(N)=S)C2C)OCO4)cc(OC)c1OC (stereo not drawn) | 2.5 | -0.1 | 56.0*
Cc1ccc(C(=O)O)cc1NC(=S)NC(=O)c1ccc([N+](=O)[O-])c(C)c1 | 0.2 | 42.9* | -0.7
Cc1nc(N)ncc1Sc1ccccc1 | 1.5 | 0.1 | 10.0
C=CCCCOc1ccc(C(=O)O)cc1 | nt | nt | 57.8*
O=C(C[C@@H]1CC[C@H]2[C@@H](COC[C@@H](O)CN2Cc2ccc(Cl)cc2)O1)NCCc1ccccc1 | 2.1 | -0.2 | nt
C[C@H](CO)N1C[C@H](C)[C@H](CN(C)S(=O)(=O)c2cccs2)Oc2ncc(-c3ccccc3)cc2C1=O | -2.6 | -0.1 | nt
CCCC(=O)NC(=S)Nc1cccc(C(C)=O)c1 | nt | nt | 1.3
COc1ccccc1OCC(O)CN1C(=O)NC(C)(C)C1=O (stereo not drawn) | 9.4* | 0.0 | 27.3
COCC(=O)N1[C@@H]2c3ccc(C4=CCCCC4)c(=O)n3C[C@@H]2[C@@H](CO)[C@@H]1C(=O)N1CCCCC1 | 0.5 | 0.1 | nt
COc1ccc2c3c(n(C)c2c1)[C@H](CO)N(C(=O)C1CCCC1)CC31CCN(Cc2cccc(F)c2)CC1 | 5.2 | -0.1 | nt
CNC1CCc2cc(OC)c(OC)c(OC)c2-c2ccc(SC)c(=O)cc21 (stereo not drawn) | -1.9 | -0.1 | 102.9*
Cc1ccc(-c2csc3ncn(CC#N)c(=O)c23)cc1C | 10.4* | -0.1 | 2.5
SMILES | CFTR F508del cor | FGF22 binding | Vif inh
CCOC(=O)c1ccc(NC(=O)c2ccccc2[N+](=O)[O-])cc1 | nt | nt | -5.0
Cn1c(=O)c(N)c2c3c(c(Br)ccc31)C(=O)c1ccccc1-2 | 11.4* | -0.3 | i
N#C/C(=C(/O)CCl)c1nc2ccccc2[nH]1 | 3.3 | -0.1 | 6.1
CC(=O)NCC(=O)NC(C(=O)Nc1ccc2c(c1)OCCO2)c1ccc(C)cc1 (stereo not drawn) | nt | nt | 0.9
O=C(C[C@H]1C[C@@H]2c3cc(NC(=O)c4cccnc4)ccc3O[C@@H]2[C@@H](CO)O1)NCc1ccc(Oc2ccccc2)cc1 | -0.8 | 0.6 | nt
Cc1ccc2oc(=O)c(/C=C(\O)c3cccs3)nc2c1 | -5.4 | -0.1 | 88.6*

Assay outcomes from PubChem BioAssay.
